# Results published in PubChem BioAssay.
# Where “and” joins values, the source holds several entries; their conditions need not be identical. Equal values may be shown once. Calls of active or inactive are those of the source. Unless noted, no stated cut-off is given here; in the data, active means inhibition above about 80%; inactive means the rest.
# Assays:
# [1] = target: 6-phosphogluconate dehydrogenase, decarboxylating (Homo sapiens) (UniProt P52209); experiment: 6PGD enzyme inhibitors, primary screen, biochemical, human, recombinant enzyme, NADPH absorbance (AID 1159550;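 active means at least 20% inhibition of 6-phosphogluconate dehydrogenase activity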); settings: recombinant 6PGD, NADPH absorbance 341 nm; at 10 µM; stronger effect = higher value
# Sequence of 6-phosphogluconate dehydrogenase, decarboxylating (Homo sapiens) (P52209 whole entry, looked up): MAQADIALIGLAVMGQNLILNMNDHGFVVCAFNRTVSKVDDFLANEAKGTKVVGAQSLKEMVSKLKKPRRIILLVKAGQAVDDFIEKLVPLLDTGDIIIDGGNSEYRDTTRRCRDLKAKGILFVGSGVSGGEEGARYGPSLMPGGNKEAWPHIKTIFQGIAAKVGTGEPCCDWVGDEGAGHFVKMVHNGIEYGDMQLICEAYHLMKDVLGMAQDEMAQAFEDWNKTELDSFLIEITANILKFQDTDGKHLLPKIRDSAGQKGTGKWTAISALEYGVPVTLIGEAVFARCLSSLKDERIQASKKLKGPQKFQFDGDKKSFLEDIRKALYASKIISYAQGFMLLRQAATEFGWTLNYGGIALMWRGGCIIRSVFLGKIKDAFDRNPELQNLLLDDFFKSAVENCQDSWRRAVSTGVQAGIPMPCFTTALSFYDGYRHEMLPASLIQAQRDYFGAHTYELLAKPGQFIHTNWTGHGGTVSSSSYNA
# [2] = sensitizers of A549 cells to miR-34 induction, primary screen, imaging, A549 dox-inducible miR-34, nuclei and caspase counts (AID 1347080;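 active means compounds whose cell count with miR-34 switched on is under 0.7 times the count with it off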); settings: A549 miR-34 inducible, Hoechst nuclei count, 48 h
# [3] = survival rescue of mitochondrial mutant cells in low glucose, primary screen, MELAS cybrids, Rieske KO mouse fibroblasts, CellTiter-Glo (AID 1508586;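 active means mean z-score across replicates of 1.96 or higher in either the MELAS or the Rieske mutant cell line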;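 further: z relative to plate mean and SD of compound and empty wells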)
# [4] = viability rescue of complex I mutant cybrids, primary screen, cell-based, galactose medium, ATP luminescence (AID 1645843;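 active means z-score of at least 1.8 in each of two replicates, scored against plate mean and spread of sample wells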;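 further: positive z means more ATP and so rescue of galactose-driven cybrid death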); settings: complex I mutant cybrid cells, 72 h, stronger effect = higher value
# [5] = LFS_MB_P medulloblastoma growth inhibition, cell-based, chromothripsis tumors, cisplatin or BGB combos (AID 1671449); settings: LFS_MB_P medulloblastoma cells;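 further: cells exposed for 96 hours; 0% = vehicle DMSO and 100% = killing by high DMSO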
# [6] = HDN33 neuroblastoma growth inhibition, cell-based, chromothripsis tumors, cisplatin or BGB combos (AID 1671450); settings: HDN33 neuroblastoma cells, stronger effect = higher value;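 further: cells exposed to compound for four days; 0% = vehicle DMSO and 100% = cell killing by high DMSO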
# [7] = ICB984 medulloblastoma cell growth inhibition, synergistic combos for chromothripsis tumors, cisplatin or BGB combos (AID 1671451; call rule not given here;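 further: cells exposed for 96 hours before readout; 0% = vehicle DMSO and 100% = killing by high DMSO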); settings: ICB984 medulloblastoma cells, drug combinations, stronger effect = higher value
# [8] = LFS_MB_1R medulloblastoma cell growth inhibition, synergistic combos for chromothripsis tumors, cisplatin or BGB combos (AID 1671452); settings: LFS_MB_1R medulloblastoma cells, stronger effect = higher value;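 further: cells exposed for 96 hours before readout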
# [9] = HTB85 osteosarcoma cell growth inhibition, synergistic combos for chromothripsis tumors, BGB or cisplatin IC20 combos (AID 1671453); settings: HTB85 osteosarcoma cells, drug combinations, stronger effect = higher value;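 further: cells exposed for 96 hours before readout; 0% = vehicle DMSO and 100% = high DMSO killing control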
# [10] = CRL2098 osteosarcoma cell growth inhibition, synergistic combos for chromothripsis tumors, BGB or cisplatin IC20 combos (AID 1671454); settings: CRL2098 osteosarcoma cells, drug combinations, stronger effect = higher value;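 further: cells exposed for 96 h before readout; 0% = vehicle DMSO and 100% = killing by high DMSO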
# [11] = HD-MB03 medulloblastoma cell growth inhibition, synergistic combos for chromothripsis tumors, BGB or cisplatin IC20 combos (AID 1671455; in the data active means inhibition above about 83%;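 further: 0% = vehicle DMSO and 100% = high DMSO as cytotoxic control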); settings: HD-MB03 medulloblastoma cells, stronger effect = higher value
# [12] = UWB1.289 ovarian carcinoma cell growth inhibition, synergistic combos for chromothripsis tumors, BGB or cisplatin combos (AID 1671456); settings: UWB1.289 ovarian carcinoma cells, stronger effect = higher value;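 further: cells exposed to compound for four days; 0% = vehicle DMSO and 100% = killing by high DMSO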
# [13] = LFS_MB_2R medulloblastoma cell growth inhibition, synergistic combos for chromothripsis tumors, cisplatin combos (AID 1671457); settings: LFS_MB_2R medulloblastoma cells, stronger effect = higher value;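 further: cells exposed to compound for four days before readout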
# [14] = MDA-MB-436 breast carcinoma cell growth inhibition, synergistic combos for chromothripsis tumors, BGB or cisplatin combos (AID 1671458; call rule not given here;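 further: cells exposed for 96 hours; 0% = vehicle DMSO and 100% = killing by high DMSO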); settings: MDA-MB-436 breast carcinoma growth inhibition, drug combinations, stronger effect = higher value
# [15] = UWB1.289_BRCA1 ovarian cancer growth, cell-based, BGB or cisplatin combinations (AID 1671459); settings: UWB1.289 BRCA1 ovarian carcinoma, drug combinations, stronger effect = higher value
# [16] = human astrocyte viability loss, single and combined drugs, cytotoxicity control for chromothriptic childhood tumor combination screen, cell-based, BGB or cisplatin IC20 combos (AID 1671460); settings: Human astrocytes, drug combinations, stronger effect = higher value;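 further: cells exposed to compounds for 96 hours before viability readout; 0% = vehicle and 100% = killing control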
# [17] = growth inhibition of BT084 medulloblastoma cells, cell-based, ICGC_MB145, cisplatin and BGB IC40 combos (AID 1671461); settings: drug combinations, stronger effect = higher value;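 further: cells exposed to drugs for 96 hours; 0% = vehicle DMSO and 100% = high DMSO full killing control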
# [18] = growth inhibition of RCMB18 medulloblastoma cells, cell-based, cisplatin and BGB IC40 combos (AID 1671462); settings: stronger effect = higher value;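 further: cells exposed to compound for four days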
# [19] = growth inhibition of CRL1545 osteosarcoma cells, cell-based, cisplatin and BGB IC20 combos (AID 1671464); settings: stronger effect = higher value;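 further: cells exposed to compound for 96 hours before readout; 0% = vehicle DMSO and 100% = high DMSO killing control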
# [20] = measured here: combination with BGB IC40, at 0.05 µM
# [21] = measured here: with BGB IC20 combination, at 0.5 µM
# [22] = measured here: with cisplatin IC20 combination, at 0.5 µM
# [23] = measured here: combination with cisplatin, at 0.5 µM
# [24] = measured here: combination with cisplatin, at 5 µM
structure (smiles),measurement,setting,value
COC1C(OC(N)=O)C(O)C(Oc2ccc3c(O)c(NC(=O)c4ccc(O)c(CC=C(C)C)c4)c(=O)oc3c2C)OC1(C)C (stereo unspecified),inhibition,[1],-15.7% (inactive)
same,fold change,"[2]; stronger effect = lower value, cell number ratio, induced over uninduced",0.913 (inactive) and 0.926 (inactive)
same,fold change,[2]; measured here: relative caspase fold change +Dox/-Dox,2.12 and 1.18
same,cell count,"[2]; measured here: total cells with miR-34 induction, stronger effect = lower value",9290 and 8980
same,cell count,[2]; measured here: total cells without miR-34 induction,10200 and 9700
same,z-score,"[3]; MELAS cybrid survival, CellTiter-Glo 48 h, stronger effect = higher value",-0.751 (inactive) and -0.28 (inactive)
same,z-score,"[3]; Rieske KO mouse fibroblast survival, CellTiter-Glo 72 h",-1.31 and -0.896
same,z-score,[4],0.215 (inactive)
same,inhibition,"[5]; at 0.5 µM, stronger effect = higher value",-3.51% (inactive)
same,inhibition,"[5]; measured here: combination with BGB IC20, at 0.005 µM",-14%
same,inhibition,"[5]; measured here: combination with BGB IC40, at 0.005 µM",-18.4%
same,inhibition,[5]; [20],-8.09%
same,inhibition,"[5]; measured here: combination with cisplatin, at 0.5 µM, stronger effect = higher value",-1.03%
same,inhibition,"[5]; measured here: combination with cisplatin, at 5 µM, stronger effect = higher value",-41%
same,inhibition,"[6]; BGB combo, at 5 µM",-12%
same,inhibition,[6]; at 0.5 µM,-8.11% (inactive)
same,inhibition,"[6]; cisplatin combo, at 5 µM",0.721%
same,inhibition,[6]; [21],3.35%
same,inhibition,[6]; [22],2.19%
same,inhibition,"[6]; single agent, at 5 µM",-35.9%
same,inhibition,"[7]; BGB IC20 combo, at 0.005 µM",-23.7%
same,inhibition,"[7]; BGB IC40 combo, at 0.005 µM",-54.1%
same,inhibition,"[7]; BGB IC40 combo, at 0.05 µM",-30.8%
same,inhibition,[7]; at 0.5 µM,-1.24% (inactive)
same,inhibition,"[7]; cisplatin combo, at 0.05 µM",-30.8%
same,inhibition,"[7]; cisplatin combo, at 0.5 µM",-1.05%
same,inhibition,"[7]; cisplatin combo, at 5 µM",-22.8%
same,inhibition,"[7]; measured here: 5 uM single agent, at 5 µM",-16.3%
same,inhibition,[8]; at 0.5 µM,-15% (inactive)
same,inhibition,[8]; [20],-15.8%
same,inhibition,[8]; [23],17.7%
same,inhibition,[8]; [24],-65.5%
same,inhibition,[9]; at 0.5 µM,-17.6% (inactive)
same,inhibition,"[9]; measured here: with BGB IC20, at 0.5 µM",-24%
same,inhibition,"[9]; measured here: with BGB IC20, at 5 µM",20.3%
same,inhibition,"[9]; measured here: with cisplatin IC20, at 0.5 µM",-30.3%
same,inhibition,"[9]; measured here: with cisplatin IC20, at 5 µM",-20.2%
same,inhibition,"[9]; single agent, at 5 µM",-19%
same,inhibition,[10]; at 0.5 µM,-21.7% (inactive)
same,inhibition,"[10]; measured here: combination with BGB at IC20, at 0.5 µM",-45.3%
same,inhibition,"[10]; measured here: combination with cisplatin at IC20, at 0.5 µM",-25.6%
same,inhibition,[11]; at 0.5 µM,-9.35% (inactive)
same,inhibition,"[11]; measured here: combo with BGB at IC20, at 0.5 µM",-5.37%
same,inhibition,"[11]; measured here: combo with cisplatin at IC20, at 0.5 µM",-13.3%
same,inhibition,[12]; at 0.5 µM,-6.21% (inactive)
same,inhibition,"[12]; measured here: inhibition with BGB combination, at 0.05 µM",-33.1%
same,inhibition,"[12]; measured here: inhibition with cisplatin combination, at 0.05 µM",-19.6%
same,inhibition,[13]; at 0.5 µM,-20.5% (inactive)
same,inhibition,[13]; [23],-9.82%
same,inhibition,[13]; [24],-11.7%
same,inhibition,[14]; at 0.5 µM,-31.4% (inactive)
same,inhibition,"[14]; measured here: BGB combination, at 0.5 µM",-38.4%
same,inhibition,"[14]; measured here: BGB combination, at 5 µM",-32.4%
same,inhibition,"[14]; measured here: cisplatin combination, at 0.5 µM",-35.8%
same,inhibition,"[14]; measured here: cisplatin combination, at 5 µM",-21%
same,inhibition,"[15]; BGB combination, concentration series, at 5 µM",-28.9%
same,inhibition,[15]; at 0.5 µM,-15.6% (inactive)
same,inhibition,"[15]; cisplatin combination, concentration series, at 5 µM",-9.79%
same,inhibition,[16]; at 0.5 µM,-3.92% (inactive)
same,inhibition,"[16]; measured here: combo with BGB IC20, at 0.5 µM",3.16%
same,inhibition,"[16]; measured here: combo with cisplatin IC20, at 0.5 µM",-8.92%
same,inhibition,[17]; at 0.5 µM,-4.18% (inactive)
same,inhibition,"[17]; cisplatin combination, at 0.5 µM",1.57%
same,inhibition,"[17]; cisplatin combination, at 5 µM",-32.1%
same,inhibition,"[17]; measured here: BGB IC40 combination 0.05 uM, at 0.05 µM",37.7%
same,inhibition,"[17]; single agent, at 5 µM",-18.6%
same,inhibition,[18]; at 0.5 µM,-22.3% (inactive)
same,inhibition,"[18]; cisplatin combo, at 5 µM",18.1%
same,inhibition,"[18]; measured here: BGB IC40 combination, at 0.05 µM",-10.1%
same,inhibition,[18]; [23],-16.8%
same,inhibition,"[18]; single agent, at 5 µM",-14.1%
same,inhibition,[19]; at 0.5 µM,-43.4% (inactive)
same,inhibition,[19]; [21],-36.9%
same,inhibition,[19]; [22],-46.6%
same,inhibition,"[19]; single agent, at 0.05 µM",-14.9%
same,inhibition,"[19]; single agent, at 5 µM",4.54%
